{"source": "PubChem BioAssay AID1224854", "about": "(National Center for Advancing Translational Sciences (NCATS), 2016)", "note": "Results filed as inconclusive are left out. Activity calls are given as the source filed them. Calls follow the shape of the dose curve; as a rule, active = well fitted activation curve with a large enough effect; inconclusive = small, poorly fitted or top-dose-only effect; inactive = flat fitted curve, though single readings scatter."}
{"experiment": "Cell viability assay for measurement of the protective activity of small molecules against cell death caused by Zika virus infection in human astrocytoma cells", "settings": "SNB-19 Zika virus cytoprotection, ATP luminescence, 72 h; series mostly up to 46.1 µM; protection from virus-induced cell death: at the top concentration", "procedure,_shortened": "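Percent inhibition of Zika-induced cell death derived from ATP-content luminescence after 72 h at 37 C. Compounds were added to SNB-19 cells 1 h before virus at 2 FFU/cell.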"}
{"smiles": "Nc1c(S(=O)(=O)O)cc(Nc2ccc(Nc3nc(Cl)nc(Nc4ccc(S(=O)(=O)O)cc4)n3)c(S(=O)(=O)O)c2)c2c1C(=O)c1ccccc1C2=O", "protection from virus-induced cell death": "-1.96% (inactive)"}
{"smiles": "COc1ccc(NC(=O)/C=C/c2ccc(Cl)cc2)cc1", "protection from virus-induced cell death": "6.63% (inactive)"}
{"smiles": "O=C(Oc1ccccc1)c1cccc(C(=O)Oc2ccccc2)c1", "protection from virus-induced cell death": "3.11% [at 96.3 µM] (inactive)"}
{"smiles": "CC(=O)Nc1ccc([C@H](C)C(=O)Nc2ncc(C(C)C)s2)cc1", "Potency": "6.15 µM (active)"}
{"smiles": "[O-][n+]1ccccc1SSc1cccc[n+]1[O-]", "protection from virus-induced cell death": "-20.1% [at 88.3 µM] (inactive)"}
{"smiles": "CCN1/C(=C/C=C/c2sc3ccccc3[n+]2CC)Sc2ccccc21", "protection from virus-induced cell death": "10.8% [at 23.8 µM] (inactive)"}
{"smiles": "COc1cc2nc(N3CCN(C(=O)C4CCCO4)CC3)nc(N)c2cc1OC", "note": "(configuration not stated)", "protection from virus-induced cell death": "-1.91% (inactive)"}
{"smiles": "COc1cccc(-c2cc(=O)c3ccccc3o2)c1N", "protection from virus-induced cell death": "-13.9% (inactive)"}
{"smiles": "c1ccc2[nH]c(-c3cscn3)nc2c1", "protection from virus-induced cell death": "-1.36% (inactive)"}
{"smiles": "Nc1ccc2c(c1)CN1C(=O)c3ccccc3C1=N2", "protection from virus-induced cell death": "-13.3% [at 23.8 µM] (inactive)"}
{"smiles": "COc1ccnc2c1CCCCC2S(=O)c1nc2ccccc2[nH]1", "note": "(configuration not stated)", "protection from virus-induced cell death": "9.31% (inactive)"}
{"smiles": "CC(C(=O)O)c1ccc(-c2ccccc2)c(F)c1", "note": "(configuration not stated)", "protection from virus-induced cell death": "-3.91% (inactive)"}
{"smiles": "CC(=O)Oc1ccccc1C(=O)Nc1ncc([N+](=O)[O-])s1", "Potency": "31.6 µM (active)"}
{"smiles": "Cc1nc(N)sc1-c1ccnc(Nc2ccc(N3CCOCC3)cc2)n1", "protection from virus-induced cell death": "22% (inactive)"}
{"smiles": "Cc1cc(O)c2c(c1)C(=O)c1cc(O)cc(O)c1C2=O", "protection from virus-induced cell death": "7.3% (inactive)"}
{"smiles": "CNC1[C@H](O)C(O[C@@H]2C(O)C(O[C@H]3O[C@H]([C@@H](C)NC)CC[C@H]3N)[C@@H](N)C[C@H]2N)OC[C@]1(C)O", "note": "(some centres not stated)", "protection from virus-induced cell death": "4.71% (inactive)"}
{"smiles": "O=C(Nc1ccc(C(=O)O)c(O)c1)c1ccccc1", "protection from virus-induced cell death": "12.3% (inactive)"}
{"smiles": "COc1cc(NC(C)CCCN)c2ncccc2c1", "note": "(configuration not stated)", "Potency": "17.3 µM (active)"}
{"smiles": "O=C1C(Cl)=C(NCCN2CCOCC2)C(=O)c2ncccc21", "protection from virus-induced cell death": "-21% (inactive)"}
{"smiles": "CC(C)c1ccc2oc3nc(N)c(C(=O)O)cc3c(=O)c2c1", "protection from virus-induced cell death": "-20.4% (inactive)"}
{"smiles": "O=C1c2ccccc2-[n+]2ccc3c([nH]c4ccccc43)c21", "protection from virus-induced cell death": "-21% (inactive)"}
{"smiles": "O=C(O)[C@@H](c1ccc(OCc2ccc3ccccc3n2)cc1)C1CCCC1", "protection from virus-induced cell death": "-6.29% (inactive)"}
{"smiles": "COCCn1c2c([n+](Cc3cnccn3)c1C)C(=O)c1ccccc1C2=O", "protection from virus-induced cell death": "-22.2% (inactive)"}
{"smiles": "COc1ccc2nc(NC(=O)Nc3ccccc3)sc2c1", "protection from virus-induced cell death": "-12.6% (inactive)"}
{"smiles": "O=C(Nc1ncc([N+](=O)[O-])s1)c1cccs1", "protection from virus-induced cell death": "-5.39% (inactive)"}
{"smiles": "c1ccc(CCNc2nc(-c3ccccc3)cs2)cc1", "protection from virus-induced cell death": "2.69% (inactive)"}
{"smiles": "O=C(O)c1ccccc1Nc1cccc(C(F)(F)F)c1", "protection from virus-induced cell death": "-13.1% (inactive)"}
{"smiles": "COc1ccc(/C=C/C(=O)Nc2ccccc2C(=O)O)cc1OC", "protection from virus-induced cell death": "-8.74% (inactive)"}
{"smiles": "Cc1ccc(C(=O)c2ccc(CC(=O)O)n2C)cc1", "protection from virus-induced cell death": "15.6% (inactive)"}
{"smiles": "CCOC1OC(=O)C[C@H]1NC(=O)[C@@H]1CCCN1C(=O)[C@@H](NC(=O)c1ccc(N)c(Cl)c1)C(C)(C)C", "note": "(some centres not stated)", "protection from virus-induced cell death": "0.201% (inactive)"}
{"smiles": "C[C@@H](O[C@H]1OCCN(Cc2n[nH]c(=O)[nH]2)[C@@H]1c1ccc(F)cc1)c1cc(C(F)(F)F)cc(C(F)(F)F)c1", "protection from virus-induced cell death": "2.59% (inactive)"}
{"smiles": "OCc1ccc(-c2ccc(-c3ccc(CO)s3)o2)s1", "protection from virus-induced cell death": "4.23% (inactive)"}
{"smiles": "NC(N)=NN=C(/C=C/c1ccc([N+](=O)[O-])o1)/C=C/c1ccc([N+](=O)[O-])o1", "protection from virus-induced cell death": "-21.8% (inactive)"}
{"smiles": "O=c1c2ccccc2nc2n1CCc1c-2[nH]c2ccccc12", "protection from virus-induced cell death": "-7.42% (inactive)"}
{"smiles": "Nc1ccc(O)c(C(=O)O)c1", "protection from virus-induced cell death": "-6.75% (inactive)"}
{"smiles": "CCOCCOC(=O)/C=C/c1ccc(OC)cc1", "protection from virus-induced cell death": "0.0435% (inactive)"}
{"smiles": "CCCCC1C(=O)N(c2ccccc2)N(c2ccc(O)cc2)C1=O", "note": "(configuration not stated)", "Potency": "19.5 µM (active)"}
